Source: the supplement of paper PMC11417369
The full ranking holds about 25,000 sequences; the median of “ln(normalized median fluorescence intensity)” is about 7.1, and the highest 2% start at about 10. The full list was thinned out, with the highest values kept by preference.

Tested on: PfSIP2 AP2 domain 1 (GST-tagged)
Assay: gcPBM binding intensity (ln(normalized median fluorescence intensity)); higher = stronger DNA binding
In short: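 An Agilent 4 × 180k array carrying primer-extended double-stranded 36-bp intergenic genomic probes and negative controls received GST-tagged P. falciparum DNA-binding domains expressed in E. coli, about 25 μg on average, for 1 h. The binding buffer contained 1× PBS, 1% milk, 0.2 mg/ml BSA, 0.5% salmon testes DNA and 0.03% Triton X-100. Binding intensity is the top Masliner-normalised natural-log median intensity across replicate spots of either probe orientation, read after Alexa488 anti-GST antibody staining and a 488 nm scan.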

Row | Sequence | gcPBM binding intensity (ln)
1 | TTTTTTTTTTTTTTATGTACACATCTAAAAAAAAGG [XGTACX_site2067] | 7.43
2 | TATGGAAGAAAATATACACACAAAAAAAAAAAATGG [CACACA_site4924] | 6.99
3 | TAAATATGCTCACAGATGCACTAACACATTTTTATA [GTGCAC_site9997] | 8.14
4 | AGCTATATAAATAATACATGCATTGTTCAGGTATTT [TGCATGCA_site964] | 6.83
5 | CGCACCCACAGACACACACACACATATATATATATA [CACACA_site2202] | 9.47
6 | TATATTATCAAAATGGTGCAATAATTTCTATATTAT [GTGCAC_site9772] | 9.9
7 | ATACATCGTATATAAGTGCATATTAAGGTCTTAAGA [GTGCAC_site9560] | 8.11
8 | TTAATAGGTCGAAGTAGTACATAAAAATATATATAT [XGTACX_site5960] | 8.1
9 | GGACATTTTTATAAGGTGCACGGTTTTGATATTACT [GTGCAC_site9892] | 11.1
10 | ATATATTTTATATGTGTGCACTATATATATATATAT | 10.2
11 | CATGTATGTACCATGGTGCAACAATATTTTTAACAA [GTGCAC_site9597] | 10.6
12 | TATATATAATATACATGTACAAATGTATTTAAAAAT [XGTACX_site6090] | 7.07
13 | ATATATATTAATTTTGTGCACAAATGGAAATGTTTG [GTGCAC_site9971] | 8.34
14 | ACATATGGCACATATGTACACACGTATAGATAATAT [CACACA_site2024] | 7.19
15 | TGCCCTTTGGTTATAACACACATGCACCCGTAAATA [CACACA_site3842] | 11.9
16 | AAACATAAATTTTATTGTACATTATATAGAATTTTC [XGTACX_site576] | 6.81
17 | TTATAAATATAATTTTGTACATATATATATATATAC [XGTACX_site5064] | 7.39
18 | CTTTTTATTTAGGAGGTGCATGTAATACGGAACATA | 10.9
19 | TATTATTAATATGTATGGTTGTAATCTGTGTCTCCT [TGCATGCA_negctrl_site190] | 7.12
20 | AAAAAAAAATATATATATATATATATATAATAAAAA [CACACA_negctrl_site639] | 7.48
21 | TGTTTTATTTATTAAGCACACGCGATTTAAAAAATA [CACACA_site981] | 6.79
22 | TGATGATATAAAAACACACACATATAACATAATACT [CACACA_site6687] | 7.04
23 | AAATATTTTTAGAGTGCATGTAATAAAAATATAATG [TGCATGCA_site19] | 10.1
24 | TAATATATTTATAGAGCATGCAACGTAATATTATTA [TGCATGCA_site863] | 7.12

Row | Sequence | gcPBM binding intensity (ln)
25 | GGAAAAATATAATATGCATGTTATTATTTTTTTATA [TGCATGCA_site836] | 6.77
26 | TTATATAATCCTTTCAAACACACAAAATATAATTAA [CACACA_site1830] | 6.91
27 | TTTTGTAATGTGAATATTTGTATATTATTTGTATAT [CACACA_negctrl_site1677] | 7.03
28 | ATATATATATATCACCGTACTTATATAATAACATGA [XGTACX_site4398] | 9.36
29 | TCCATCCACATATATGTACACACATATATATATATA [CACACA_site8970] | 9.43
30 | AATATAAATAAAAACACACACAATGGTACATATATA [CACACA_site3671] | 7.02
31 | TATATATAATTCATACATTTTAAATATATTTATTTA [CACACA_negctrl_site840] | 7.01
32 | AATCATAAACATTATGCACACAAAAATAAAAAAAAA [CACACA_site8289] | 7.36
33 | AATTTAATATAATGCACACATAAAAAAAAAAAAAAA [CACACA_site123] | 7.42
34 | TATTTTATATGATAGGTGCATTTTTTTTTTTTTTTT [GTGCAC_site9757] | 10.8
35 | CAAAACAAAGTTGCCGCACACAGATACGCACCCAAG [CACACA_site3455] | 11.9
36 | TTTTTTTCTATAATACACCAGAAAAAAAAATTAAAA [TGCATGCA_negctrl_site257] | 6.96
37 | CAAAAGGATATGCACACACACACACGGATATTTATA [CACACA_site7099] | 7.41
38 | TATATATTTATTAAATGTACATAACAAAAATGGTAT [XGTACX_site3577] | 7.41
39 | ATTTCATATGGTCAACGTACTCATGCATCCCTCCTT [XGTACX_site437] | 6.86
40 | TATATAGAGAGATATGCACACTGTATGAATGCCCCC [CACACA_site5476] | 9.53
41 | TGGCACTAAAAAAATAAACACACAGATTTATATAAT [CACACA_site8386] | 6.8
42 | AAAAATATAATATAATGTACACAAAAAAAAAAAAAT [XGTACX_site4914] | 7.13
43 | GTAAATATTAATAAAAGTACATATGTAGCATATGGA [XGTACX_site5219] | 7.09
44 | AGATATTTATTGAGTGCATGTTATAAAGGGAAAAAA [TGCATGCA_site88] | 10.3
45 | ATGGAATATTTCATGATTTTTTTAATTTTTTTATTG [XGTACX_negctrl_site55] | 6.6
46 | TTTCCTCATTTTATCATACACACTTGTTTATATGTG [CACACA_site8202] | 6.92
47 | AACACATACATATATGCACACATTTTATTCCATTAT [CACACA_site2834] | 8.05
48 | GTGTATTTGGTGCGCACACACATGCAAAAAGAAATA [CACACA_site4768] | 11.6

Row | Sequence | gcPBM binding intensity (ln)
49 | TTCATTGTGTTAACGGTGCATATATTTTTTCACCGT [GTGCAC_site9464] | 10.3
50 | TATGAATGGTTAAGTACACACATATTAAGATATGTA [CACACA_site5852] | 6.99
51 | GTAATTTTATATGGTTGTACATATATATATATATAT [XGTACX_site6659] | 9.68
52 | TTTTTTAAATATTAAAAATGGGATCTTATAACATAT [GTGCAC_negctrl_site666] | 6.91
53 | TATTGAATAAAATGCACACGCATGCGTTATTTATTA [CACACA_site3479] | 6.9
54 | TAAATGTTTCTCAAAAGTACACATGTGATATTTCTT [XGTACX_site2065] | 6.84
55 | TCATAAATATAAAGTGTGCACTTGAATAATATGTAT | 9.52
56 | AGAAAAATTCTAAGAACATGCAAAAAAATAAAAAAA [TGCATGCA_site293] | 6.84
57 | AAAGAAATAAGGTGCACACATATACATATATATATA [CACACA_site429] | 11.9
58 | AGGATTATATATTAATGTACCCGCGTTAATTTTTTT [XGTACX_site2878] | 6.82
59 | TACTATAACCCACATACACACAAAAAAAAAAAAAAA [CACACA_site4454] | 7.11
60 | TGAGTATATATAAATACACACCAAATGTTAATATAT [CACACA_site5022] | 6.8
61 | TGATTATTATAATTTAGTACATAATATTTTATATAA [XGTACX_site6125] | 7.07
62 | ATATATATTATATAGTGTACCTATGTATAATAATAT [XGTACX_site1683] | 7.16
63 | TTATTTATTTATTCATGTACGTGTATTTTTTAAAAA [XGTACX_site7915] | 7.28
64 | TATTGTTACTTTATATGTACTAATTAAACATATACA [XGTACX_site6363] | 7.24
65 | TTTTAAAAAACAAACACACACGTAGAAAAAAAAAAA [CACACA_site4608] | 6.99
66 | AAATAATATATTCTATATAATAAATTATAAATATAA [GTGCAC_negctrl_site558] | 6.58
67 | TACTGTATTATAATTATGATTGACGAAATTAAAAAT [GTGCAC_negctrl_site358] | 6.91
68 | ATATATTTTTTTTCTTCACACACATGAATTATATAT [CACACA_site9053] | 7.45
69 | CCTTAAAATAAGATATGTACGCAAAGGAAAACAAAG [XGTACX_site6057] | 7.62
70 | ATATTTAACAGGTTAAAAATATAAACAAATAAATAA [CACACA_negctrl_site907] | 6.85
71 | CTTCTGGACAGGAATGCACACATTTTTTTTTCTTTT [CACACA_site1807] | 7
72 | TAATATATAACGTGCACACACACATTTACGTATGAA [CACACA_site1832] | 9.88

Row | Sequence | gcPBM binding intensity (ln)
73 | ATATTTATTTTATAAAGTACTAAAAAATATATTATA [XGTACX_site8522] | 6.9
74 | TTTTTTTTTGGGGGTGCATGCAAGACATATATTTAA [TGCATGCA_site228] | 11.6
75 | CTATTTCAATTTAGTGCACACATTTTAATTTATAAG [CACACA_site2040] | 10.5
76 | TATAAAAAAAATTGCACACATATTATACAGGACGAC [CACACA_site701] | 7.96
77 | CACACCCACCAACACACACACACACCCACCCATATA [CACACA_site366] | 7.11
78 | ATATTTTATATAATAGTGCAAATAATATTAAATAAT | 8.4
79 | TACAAATATATAAAATGTACATATATATACATATTA [XGTACX_site3029] | 6.92
80 | AAAATGGTTTATAAATGTACATATATTATATATAAC [XGTACX_site7959] | 7.03
81 | GAATAAAGGAGAGGCACACATATATATATATATATA [CACACA_site2452] | 9.61
82 | ATAAAAATTGATTATACACACGCGCCCAGACAACAA [CACACA_site5870] | 7.24
83 | TACAAAAAAGAAGATATTCAAACAAAAACAAAAAAA [CACACA_negctrl_site1126] | 6.8
84 | ACAAAAAAATAAGGTGCACACAAAAAAAAAAAAAAA [CACACA_site8171] | 12
85 | GTCCTTCATCATATTTAACACACAGAGAAAAAGCGG [CACACA_site7979] | 7.68
86 | TTTATATATTTATTCACACATATAATATTCCGTCGT [CACACA_site6120] | 6.88
87 | CATATATAAATATAAATATATATATATATATATATG [XGTACX_negctrl_site493] | 7.56
88 | TATATTATAGGTTGTGTACACATATTATATAGTACT [CACACA_site4583] | 7.16
89 | TATATATATATATTCACACATAAATATATGCACCCA [CACACA_site4263] | 11.6
90 | ATATTAACTATCATAACACACACAGTAGACATATTT [CACACA_site6941] | 6.99
91 | AATATATTTTTTTTTTGTACATATTGTAAAATAATA [XGTACX_site6805] | 6.99
92 | AAAAAAAAAAAAAACACACAGAACAATATATAAATA [CACACA_site982] | 7.11
93 | ATTCCACCTTAAAACTGTACTTTCTCAATCTTTTAT [XGTACX_site796] | 7.22
94 | TGTAGAAATGGGTGCACACACATATATAATATATAT [CACACA_site2507] | 12.3
95 | TAATATATGTATTGCACACCTATAACCATTATTTCT [CACACA_site1498] | 7.06
